The source made the active and inactive calls. Rule for the calls: active = hit-call score of the fitted dose curve at least 0.9, where 1 is the maximum; inconclusive = response in the unintended direction; inactive = score below 0.9.
biological target: rat CYP3A2, Cyp3a2 (gene 266682) (UniProt P05183); assay: NVS_ADME_rCYP3A2: NovaScreen (NVS) CYP450-related Enzyme Activity (ADME) Assay for rat CYP3A2 (AID 2283128)
Experimental: NVS_ADME_rCYP3A2 is a biochemical, single-readout assay that uses extracted gene-proteins in a cell-free assay. Measurements were taken 0.5 hour after chemical dosing in a 96-well plate.NVS_ADME_rCYP3A2 is one of one assay component(s) measured or calculated from the NVS_ADME_rCYP3A2 assay. It is designed to make measurements of enzyme activity, a form of enzyme reporter, as detected with fluorescence intensity signals by Fluorescence technology.Data from the assay component NVS_ADME_rCYP3A2 was analyzed into 1 assay endpoint. This assay endpoint, NVS_ADME_rCYP3A2, was analyzed in the positive analysis fitting direction relative to Acetonitrile as the negative control and baseline of activity. Using a type of enzyme reporter, loss-of-signal activity can be used to understand changes in the enzymatic activity as they relate to the gene Cyp3a2. Furthermore, this assay endpoint can be referred to as a primary readout, because this assay has produced multiple assay endpoints where this one serves a enzymatic activity function. To generalize the intended target to other relatable targets, this assay endpoint is annotated to the cyp intended target family, where the subfamily is xenobiotic metabolism.
Binding assays used specific radioligands (tritiated, iodinated) with non-radioactive competitive displacement ligands in agonist or antagonist protocols (as indicated) and various reference compounds and inhibitors to titrate specific binding to receptors and transporters. Most enzyme assays (CYPs, kinases, phosphatases, proteases, HDACs) used recombinant protein and specific substrates (fluorescence mostly, some colorimetric and radioactive) and inhibitors, followed by a biochemical separation of substrate and product. All assays for the biochemical HTS were initially run in duplicate at a single concentration (10 uM for CYP450 assays and 25 uM for all others). Assay-chemical combinations meeting a pre-defined threshold (e.g., 30% inhibition and other criteria defined below) were then run in singleton concentration-response format with maximum concentration of 20 uM for CYPs and 50 uM for all others. Each assay was run with positive and negative controls, and concurrent controls on every plate. The follow-up (secondary) screen tested active chemical-pairs in concentration series, as well as a few additional assays not tested in the primary screen, some selected negative inactives, and several cases re-run in the concentration series for confirmatory purposes.

rat CYP3A2, Cyp3a2 (gene 266682), sequence (P05183 whole entry, looked up): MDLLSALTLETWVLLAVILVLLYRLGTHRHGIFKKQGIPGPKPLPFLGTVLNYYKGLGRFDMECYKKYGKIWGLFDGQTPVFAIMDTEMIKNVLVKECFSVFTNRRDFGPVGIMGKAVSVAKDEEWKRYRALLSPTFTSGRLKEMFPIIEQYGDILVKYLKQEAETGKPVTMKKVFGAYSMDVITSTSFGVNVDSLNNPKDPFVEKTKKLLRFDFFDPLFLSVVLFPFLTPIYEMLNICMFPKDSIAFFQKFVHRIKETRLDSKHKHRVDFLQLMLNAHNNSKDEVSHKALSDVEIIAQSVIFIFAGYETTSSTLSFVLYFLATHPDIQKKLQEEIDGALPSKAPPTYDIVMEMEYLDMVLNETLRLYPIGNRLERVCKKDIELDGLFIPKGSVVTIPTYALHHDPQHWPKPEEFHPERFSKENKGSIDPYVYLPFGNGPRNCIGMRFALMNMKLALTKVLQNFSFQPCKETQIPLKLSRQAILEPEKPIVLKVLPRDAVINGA

SMILES	AC50
CCCCC(O)(Cn1cncn1)c1ccc(Cl)cc1Cl (stereo unspecified)	1.6 µM (active)
C=CCOC(=O)C(C)(C)OC(=O)c1cc(-n2c(=O)cc(C(F)(F)F)n(C)c2=O)ccc1Cl	0.407 µM (active)
CC(C)=CC1C(C(=O)OCc2coc(Cc3ccccc3)c2)C1(C)C (stereo unspecified)	7.04 µM (active)
Cc1ccc(N=CN(C)C=Nc2ccc(C)cc2C)c(C)c1	1.23 µM (active)
CCCCC(C#N)(Cn1cncn1)c1ccc(Cl)cc1 (stereo unspecified)	2.96 µM (active)
CC1(C)CCC(=Cc2ccc(Cl)cc2)C1(O)Cn1cncn1 (stereo unspecified)	0.225 µM (active)
CCOP(=S)(OCC)Oc1nc(Cl)n(C(C)C)n1	1.14 µM (active)
CCNP(=S)(OC)O/C(C)=C/C(=O)OC(C)C (stereo unspecified)	0.528 µM (active)
COP(=S)(OC)Oc1ccc([N+](=O)[O-])c(C)c1	4.29 µM (active)
CCOc1cc(C(C)(C)C)ccc1C1COC(c2c(F)cccc2F)=N1 (stereo unspecified)	2.18 µM (active)
COC(=O)c1c(C(F)F)nc(C(F)(F)F)c(C2=NCCS2)c1CC(C)C	5.42 µM (active)
CO/N=C(/C1=NOCCO1)c1ccccc1Oc1ncnc(Oc2ccccc2Cl)c1F	1.18 µM (active)
COP(=S)(OC)SCn1nnc2ccccc2c1=O	0.393 µM (active)
COC(=O)NC(=S)Nc1ccccc1NC(=S)NC(=O)OC	7.25 µM (active)
CCN(CC)C(=O)C(C)Oc1cccc2ccccc12 (stereo unspecified)	5.34 µM (active)
COc1ccc(-c2ccccc2)cc1NNC(=O)OC(C)C	0.832 µM (active)

— PubChem BioAssay (EPA / NIEHS)
